Here are results for 7 compounds from PubChem BioAssay.

Test [1] is described as follows: compound effects on lung adenocarcinoma cell viability – A549, calcein-AM fluorescence, 48 h, basal, profiling panel (AID 1162). Also: test concentration not given here. To be noted: higher = more signal.
The nature of test [2]: compound effects on differentiated 3T3-L1 adipocyte viability – cell-based, 3T3-L1 adipocytes, calcein-AM fluorescence, 48 h, basal, profiling panel (AID 1163). Also: test concentration not given here. To be noted: 3T3-L1 adipocytes viability, higher = more signal.
A short description of test [3]: compound effects on hepatocellular carcinoma cell viability – HepG2, calcein-AM fluorescence, 48 h, basal, profiling panel (AID 1164). Also: test concentration not given here. To be noted: higher = more signal.
Test [4] can be described thus: compound effects on multiple myeloma cell viability – MM1S, calcein-AM fluorescence, 48 h, basal, profiling panel (AID 1165).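 Also: viability of MM1S multiple myeloma cells under basal unstimulated conditions; test concentration not given here.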 To be noted: higher = more signal.
Test [5] is described as follows: calcein-AM signal in unstimulated myeloma cells – cell-based, calcein-AM fluorescence, 48 h, PK04 Diversity Set, profiling panel (AID 1166).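 Also: cells grown under basal conditions without added stimulus; test concentration not given here.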 To be noted: RPMI8226 myeloma viability, higher = more signal.
The nature of test [6]: JC-1 mitochondrial signal, unstimulated HepG2 cells – cell-based, JC-1 fluorescence, 24 h, 100 nL compound, profiling panel (AID 1167). Also: test concentration not given here. To be noted: HepG2 mitochondrial potential, higher = more signal.
The nature of test [7]: JC-1 mitochondrial signal, unstimulated adipocytes – cell-based, JC-1 fluorescence, 3T3-L1 adipocytes, 24 h, 100 nL compound, profiling panel (AID 1168). Also: test concentration not given here. To be noted: JC-1 mitochondrial fluorescence, higher = more signal, called active from +8 up or from −8 down.
A short description of test [8]: JC-1 mitochondrial signal, unstimulated myeloma cells – cell-based, JC-1 fluorescence, RPMI8226, 24 h, 100 nL compound, profiling panel (AID 1169). Also: test concentration not given here. To be noted: JC-1 mitochondrial potential fluorescence, higher = more signal.
Test [9] can be described thus: JC-1 mitochondrial signal, unstimulated MM1S myeloma – cell-based, JC-1 fluorescence, 24 h, 100 nL compound, profiling panel (AID 1170). Also: test concentration not given here. To be noted: MM1S mitochondrial potential, higher = more signal.
Test [10] can be described thus: resazurin metabolic signal in A549 cells – cell-based, resazurin fluorescence, 24 h, PK04 Diversity Set, profiling panel (AID 1171). Also: test concentration not given here. To be noted: A549 viability, higher = more signal, called active from +8 up or from −8 down.
The nature of test [11]: resazurin metabolic signal in HepG2 cells – cell-based, resazurin fluorescence, 24 h, PK04 Diversity Set, profiling panel (AID 1172). Also: test concentration not given here. To be noted: HepG2 viability, higher = more signal. (In general: The colour change of resazurin is a common sign of viable cells or microbes.)
Test [12] in a line: budding yeast growth changes without added modifier – OD600, strain BY4716, 24 h, basal condition, primary screen (AID 1173). To be noted: S. cerevisiae BY4716 growth, OD600, 24 h; higher = more signal, called active from +8 up or from −8 down.
A short description of test [13]: viability profiling in MM1S myeloma cells – cell-based, resazurin fluorescence, basal, 24 h, PK04 Diversity Set, profiling panel (AID 1174). Also: test concentration not given here. To be noted: higher = more signal, called active from +8 up or from −8 down.
Test [14] addresses Dihydroorotate dehydrogenase (quinone), mitochondrial (Plasmodium falciparum (isolate 3D7)) (UniProt Q08210). In words: inhibition of P. falciparum DHODH – biochemical, C-terminal His tag, absorbance 600 nm, primary screen (AID 1175).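 Also: recombinant parasite enzyme with a five histidine tag at its C terminus; test concentration not given here.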 To be noted: PfDHODH enzyme, DCIP absorbance 600 nm; higher = more signal, called active from +8 up or from −8 down.
Test [15] can be described thus: inhibition of PAO1 biofilm formation – strain PAO1, LB-PBS medium, absorbance 600 nm, primary screen (AID 1176). Also: test concentration not given here. To be noted: P. aeruginosa PAO1 growth/biofilm, A600, 12 h; higher = more signal.
A short description of test [16]: growth modulation of vineyard yeast isolate – strain RM11-1a, OD600, basal, 24 h, primary screen (AID 1177).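 Also: cultures grown under basal conditions with no added stressor; test concentration not given here.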 To be noted: S. cerevisiae RM11-1a growth, OD600, 24 h; higher = more signal, called active from +8 up or from −8 down.
Test [17] can be described thus: growth of efflux-deficient E. coli DRC39 – strain DRC39, OD650, 24 h, E. coli filamentation inducers, primary screen (AID 1178).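 Also: growth measured as culture turbidity by optical density at 650 nm; test concentration not given here.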 To be noted: E. coli DRC39 acrAB, higher = more signal, called active from +8 up or from −8 down.
A short description of test [18]: growth of efflux-deficient E. coli DRC39 – strain DRC39, OD650, 48 h, E. coli filamentation inducers, primary screen (AID 1179).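 Also: screen aims at cell division blockers that make cells filament.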 To be noted: E. coli DRC39 delta-acrAB growth, higher = more signal, called active from +8 up or from −8 down.
Test [19] is described as follows: viability profiling in RPMI8226 myeloma cells – cell-based, resazurin fluorescence, basal, 24 h, PK04 Diversity Set, profiling panel (AID 1180).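 Also: RPMI8826 multiple myeloma cell line at 5000 cells per well; test concentration not given here.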 To be noted: higher = more signal.
Test [20] has as its target E3 ubiquitin-protein ligase XIAP (Homo sapiens) (UniProt P98170). In words: small molecules binding XIAP protein – biophysical, small-molecule microarray, fluorescence 635 nm, primary screen (AID 1181).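 Also: score merges 667 nm emission and signal to noise over triplicate slides.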 To be noted: higher = more signal.

Activity calls are given as the source filed them. Unless noted, no rule for the calls is given here.

Chain of Dihydroorotate dehydrogenase (quinone), mitochondrial (Plasmodium falciparum (isolate 3D7)) (Q08210 whole entry, looked up): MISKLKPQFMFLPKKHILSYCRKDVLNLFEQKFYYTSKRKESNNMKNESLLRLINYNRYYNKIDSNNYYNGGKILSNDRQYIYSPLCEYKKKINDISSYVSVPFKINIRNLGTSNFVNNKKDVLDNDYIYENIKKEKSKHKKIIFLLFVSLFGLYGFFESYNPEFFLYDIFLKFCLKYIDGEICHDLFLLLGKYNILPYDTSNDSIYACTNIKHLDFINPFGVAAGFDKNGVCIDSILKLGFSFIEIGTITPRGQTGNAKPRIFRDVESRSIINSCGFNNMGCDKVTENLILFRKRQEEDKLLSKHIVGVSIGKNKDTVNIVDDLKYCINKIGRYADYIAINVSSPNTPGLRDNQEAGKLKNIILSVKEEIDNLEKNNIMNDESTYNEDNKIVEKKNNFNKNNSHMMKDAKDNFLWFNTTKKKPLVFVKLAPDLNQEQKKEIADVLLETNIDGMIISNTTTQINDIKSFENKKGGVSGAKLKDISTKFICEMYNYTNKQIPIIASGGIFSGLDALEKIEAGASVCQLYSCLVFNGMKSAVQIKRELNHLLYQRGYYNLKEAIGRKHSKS
Chain of E3 ubiquitin-protein ligase XIAP (Homo sapiens) (P98170 whole entry, looked up): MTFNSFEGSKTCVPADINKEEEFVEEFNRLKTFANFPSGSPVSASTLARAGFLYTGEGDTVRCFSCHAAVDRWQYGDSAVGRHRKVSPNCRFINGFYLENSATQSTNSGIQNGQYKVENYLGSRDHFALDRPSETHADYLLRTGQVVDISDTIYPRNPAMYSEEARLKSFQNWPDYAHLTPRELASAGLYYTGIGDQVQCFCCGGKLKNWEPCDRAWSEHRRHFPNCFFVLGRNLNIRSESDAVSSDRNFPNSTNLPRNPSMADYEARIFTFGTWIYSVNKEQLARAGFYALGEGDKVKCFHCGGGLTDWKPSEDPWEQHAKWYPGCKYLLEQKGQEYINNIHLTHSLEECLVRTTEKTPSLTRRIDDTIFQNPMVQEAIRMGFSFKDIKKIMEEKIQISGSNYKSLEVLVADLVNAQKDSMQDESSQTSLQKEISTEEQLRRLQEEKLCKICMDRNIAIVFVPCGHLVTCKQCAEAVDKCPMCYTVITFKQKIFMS

Turning to `CC=CC(O)C1C=CC2C(=O)N(c3ccccc3)C(=O)C2N1Nc1ccccc1F` (stereo not given), the z-score in [1] was -1.68; in test [2], -0.161; in test [3] it was -0.182; in test [4], 0.807; in test [5] it was -1.85; in test [6] it was -0.866. Moreover, the z-score in test [7] was -0.961 (inactive); in test [8], 0.367; in [9] it was -0.254; in [10], -0.548 (inactive); in test [11], -0.471; in test [12], -0.383 (inactive). Also, the z-score in [13] is -0.424 (inactive); in [15] it was 1.21 (inactive); in test [16] it was 0.503 (inactive); in [17] it was -0.382 (inactive); in [18] it was -0.279 (inactive); in test [19], -0.788. The composite z-score in test [14] was -0.813 (inactive); in [20], 0.181.

On to `CO[C@]12C=C(Br)[C@@H](C[C@@H]1c1cccc(C)c1)[C@@]1(CO1)C2=O`, for which the z-score in [1] was -0.406; in test [2], 0.287; in [3] it was -0.932; in test [4], -2.16; in test [5] it was -0.643; in [6] it was -1.11. The z-score was -0.295 (inactive) in test [7]; -0.107 in test [8]; -0.693 in [9]; 0.862 (inactive) in test [10]; 1.17 in test [11]; -5.41 (inactive) in test [12]. Moreover, the z-score was -0.674 (inactive) in [13]; -0.447 (inactive) in [15]; -0.338 (inactive) in test [16]; 0.632 (inactive) in [17]; 0.378 (inactive) in test [18]; 0.478 in [19]. For the same compound, the composite z-score is 0.227 (inactive) in [14] and -0.148 in [20].

Take `O=C1C2C=CC(C(O)c3ccc(F)cc3)N(n3cnnc3)C2C(=O)N1Cc1ccccc1` (stereo not given): the z-score is -0.184 in [1]; 0.799 in [2]; -1 in [3]; -0.0875 in [4]; -1.08 in test [5]; -0.518 in test [6]. For the same compound, the z-score in test [7] was -0.633 (inactive); in [8], -0.0973; in [9], 0.0911; in test [10], -1.29 (inactive); in test [11], -1.05; in [12], 0.885 (inactive). Further, the z-score in test [13] was -0.794 (inactive); in test [15], -0.128 (inactive); in test [16], -0.592 (inactive); in [17], -0.352 (inactive); in test [18], -0.434 (inactive); in test [19], -1.47. Also, the composite z-score in [14] is -0.188 (inactive); in test [20], -0.145.

For `C=CCN1Cc2ccccc2[C@H]2OC(c3ccc(OCCCO)cc3)=N[C@@]2(CC=C)C1=O`, the z-score in test [1] was -0.391; in test [2] it was 0.659; in [3] it was -0.121; in [4], -1.7; in [5] it was -2.4; in [6], 2.11. For the same compound, the z-score is 0.661 (inactive) in test [7]; -0.807 in [8]; -1.01 in [9]; -1.18 (inactive) in [10]; -0.594 in test [11]; -0.926 (inactive) in test [12]. Also, the z-score in test [13] is -1.72 (inactive); in test [15], 0.507 (inactive); in test [16], 1.18 (inactive); in test [17], 0.36 (inactive); in test [18], 1.09 (inactive); in test [19], -1.8. Moreover, the composite z-score in test [14] was -0.116 (inactive); in test [20] it was 0.069.

As to `COCCOC(=O)N1C(=O)[C@@]2(c3cc(C#CC4=CCCCC4)ccc31)[C@H](C(N)=O)[C@H]1C(=O)O[C@H](c3ccccc3)[C@H](c3ccccc3)N1[C@@H]2c1ccccc1OCCO`, the z-score is -2.23 in test [1]; 0.619 in test [2]; -3.63 in test [3]; -3.29 in test [4]; -3.99 in test [5]; -2.49 in [6]. Besides, the z-score in test [7] is 2.7 (inactive); in test [8], -0.819; in [9], -1.6; in [10], -2.57 (inactive); in [11], -2.76; in test [12], 0.132 (inactive). The z-score in test [13] was -4.34 (inactive); in [15], 2.21 (inactive); in test [16], 1.23 (inactive); in test [17] it was -1.4 (inactive); in [18], -1.23 (inactive); in [19] it was -5.78. The values for the composite z-score in [14] and in [20] were -0.295 (inactive) and 0.0899, respectively.

Consider `O=C1O[C@@H](c2ccccc2)[C@@H](c2ccccc2)N2[C@@H](c3ccc(O)cc3)[C@]3(C(=O)Nc4ccc(C#CC5=CCCCC5)cc43)[C@@H](C(=O)NC[C@H](O)c3ccccc3)[C@H]12`, for which the z-score was 0.0793 in test [1]; 0.294 in test [2]; -1.86 in [3]; -3.33 in test [4]; -4.54 in [5]; -2.26 in test [6]. In addition, the z-score in test [7] was 1.33 (inactive); in [8], -1.06; in test [9], -1.1; in [10], -1.49 (inactive); in [11], -0.705; in [12], -0.593 (inactive). Also, the z-score in test [13] is -3.09 (inactive); in test [15], 1.6 (inactive); in test [16], 2.43 (inactive); in test [17], 0.0087 (inactive); in [18] it was 0.939 (inactive); in test [19], -6.69. The results for the composite z-score in test [14] and in [20] were -0.609 (inactive) and -0.0397, respectively.

In the case of `CC(C)C(=C=CC[C@H](O)c1ccc(OCCO)cc1)C[C@H](O)c1ccccn1`, the z-score in test [1] is 1.84; in test [2], -0.245; in test [3], 1.34; in test [4], -1.86; in [5], -0.121; in test [6], 0.421. Besides, the z-score was -0.0235 (inactive) in test [7]; -0.479 in [8]; -0.5 in test [9]; 1.15 (inactive) in test [10]; 0.748 in test [11]; -1.7 (inactive) in test [12]. Moreover, the z-score in test [13] is 0.143 (inactive); in test [15], 0.379 (inactive); in test [16], 0.673 (inactive); in [17] it was 1.37 (inactive); in test [18], 0.879 (inactive); in test [19], 0.986. In addition, the composite z-score was -0.575 (inactive) in [14] and 0.244 in test [20].
